# Source: ChEMBL document CHEMBL3988442, “University of Dundee, Small-Polar-MMV Screening Library” (2021)
# Out of some 48,000 compounds screened, about 13,000 (27%) showed an effect of 50% or more. This is one part of the list.
# System: Wolbachia pipientis
# Assay: Anti-Wolbachia Cell-Based Screen
# Format: functional
# Parameters: scale not given: in the data most compounds retested in dose-response had high values
# Details: 5 µM
row,Compound,Percent Effect
1,Cc1cc(NCCCNS(C)(=O)=O)nc2ccccc12,-15.92%
2,CN1CCC(Oc2ccc(-n3ccnc3-c3ccncc3)cc2)CC1,114.7%
3,CN(CCC#N)C(=O)CN1CCCC1c1ccsc1 (stereo unspecified),1.248%
4,COc1ccc(Cc2ncc3c(n2)CN(C(=O)C(C)(C)C)C3)cc1,-16.53%
5,CC(C)C(=O)N1CCN(C(=O)c2cc(C(C)C)on2)[C@H]2CS(=O)(=O)C[C@H]21,-2.919%
6,Cc1cccnc1C(Nc1nccc(C2CCCC2)n1)C1CC1 (stereo unspecified),-13.6%
7,CC(C)C1SCC(=O)Nc2c1cnn2-c1ccc(Cl)cc1 (stereo unspecified),114.3%
8,CC(NC(=O)NCCNc1ccccn1)c1cccs1 (stereo unspecified),84.24%
9,COc1ccc(-n2ccc(C(=O)NCCN3CCCCC3C)n2)cc1 (stereo unspecified),-3.568%
10,CC(C)c1cc(C(=O)N2CCCC(n3cncn3)C2)n[nH]1 (stereo unspecified),96.9%
11,O=C1NCC[C@]12CN(Cc1ccco1)C[C@H]2c1ccccc1,13.69%
12,CCN(CC)C(=O)c1ccc(-c2ccsc2)nc1C,7.441%
13,Cc1ccc(C(=O)NC2CCN(C(=O)NCc3ccccn3)CC2)o1,118.1%
14,N#CCCN(CC1CCOC1)S(=O)(=O)c1c(F)cccc1Cl (stereo unspecified),4.348%
15,CCOc1ccccc1C(CC(=O)N(C)c1ccccc1)NC(C)=O (stereo unspecified),3.437%
16,N#CCCCS(=O)(=O)N1CCC(CSc2ccccc2)C1 (stereo unspecified),-3.001%

row,Compound,Percent Effect
1,Cc1cc(C(=O)OCC2CCCN2C(N)=O)c(C)o1 (stereo unspecified),-25.43%
2,COC(=O)N1CCCN(Cn2nc(C)c(Br)c2C)CC1,92.29%
3,Cc1ccnc(C(=O)N2C[C@@H]3CN(S(C)(=O)=O)CCO[C@@H]3C2)c1.O=C(O)C(F)(F)F,-16.56%
4,O=C(c1ccsc1)N1C[C@H]2CN(Cc3cccc(F)c3)C(=O)[C@H]2C1,-13.46%
5,CCNC(=O)C1CCN(c2cc(-c3ccccc3)nc3ccnn23)C1 (stereo unspecified),11.77%
6,CCN1C(=O)C2(CCOCC2)c2cc(NC(=O)c3cccn3C)ccc21,0.2171%
7,CCOCCCNc1ncc(-c2onc(C)c2C)c(-c2ccco2)n1,100.1%
8,NC(=O)c1ccc(N2CCCCC2)c(NC(=O)c2ccc(F)cc2Cl)c1,-3.289%
9,CCCOc1ccccc1CN[C@@H]1CCC[C@H]1Cc1cc(C)no1.O=C(O)CC(O)(CC(=O)O)C(=O)O,112%
10,CC(C)N(C)C[C@H]1OC[C@@H]2CCN(Cc3cccc(C#N)c3)C[C@@H]21.O=C(O)C(F)(F)F.O=C(O)C(F)(F)F,7.862%
11,COc1c(C(=O)N2CCOCC2)cnc2c1c(C)nn2C,129.8%
12,Cc1nc(CC(C)C)cc(C(=O)N2C[C@@H](N(C)C)[C@H](C(C)C)C2)n1,-16.81%
13,O=C(NC1CCC(C(=O)N2CCSCC2)CC1)N1CCC1 (stereo unspecified),3.195%
14,CCc1cnc(N2C[C@H]3C[C@H](C(=O)N(C)C)[C@@H](C2)O3)nc1,-23.08%
15,O=C(O)C(F)(F)F.O=C(c1cnccn1)N1CCOCC2(CCN(C3CCOCC3)C2)C1 (stereo unspecified),8.846%
